# Results published in PubChem BioAssay.
# Active and inactive are the calls of the source. Unless noted, how the calls were made is not given here.
# Legend:
# [1] = compound effects on lung adenocarcinoma cell viability – A549, calcein-AM fluorescence, 48 h, basal, profiling panel (AID 1162); conditions: higher = more signal; further: test concentration not given here
# [2] = compound effects on differentiated 3T3-L1 adipocyte viability – cell-based, 3T3-L1 adipocytes, calcein-AM fluorescence, 48 h, basal, profiling panel (AID 1163); conditions: 3T3-L1 adipocytes viability, higher = more signal; further: test concentration not given here
# [3] = compound effects on hepatocellular carcinoma cell viability – HepG2, calcein-AM fluorescence, 48 h, basal, profiling panel (AID 1164); conditions: higher = more signal; further: test concentration not given here
# [4] = compound effects on multiple myeloma cell viability – MM1S, calcein-AM fluorescence, 48 h, basal, profiling panel (AID 1165); conditions: higher = more signal; further: test concentration not given here
# [5] = calcein-AM signal in unstimulated myeloma cells – cell-based, calcein-AM fluorescence, 48 h, PK04 Diversity Set, profiling panel (AID 1166); conditions: RPMI8226 myeloma viability, higher = more signal;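 further: cells grown under basal conditions without added stimulus; test concentration not given here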
# [6] = JC-1 mitochondrial signal, unstimulated HepG2 cells – cell-based, JC-1 fluorescence, 24 h, 100 nL compound, profiling panel (AID 1167); conditions: HepG2 mitochondrial potential, higher = more signal; further: test concentration not given here
# [7] = JC-1 mitochondrial signal, unstimulated adipocytes – cell-based, JC-1 fluorescence, 3T3-L1 adipocytes, 24 h, 100 nL compound, profiling panel (AID 1168); conditions: JC-1 mitochondrial fluorescence, higher = more signal, called active from +8 up or from −8 down; further: test concentration not given here
# [8] = JC-1 mitochondrial signal, unstimulated myeloma cells – cell-based, JC-1 fluorescence, RPMI8226, 24 h, 100 nL compound, profiling panel (AID 1169); conditions: JC-1 mitochondrial potential fluorescence, higher = more signal; further: test concentration not given here
# [9] = JC-1 mitochondrial signal, unstimulated MM1S myeloma – cell-based, JC-1 fluorescence, 24 h, 100 nL compound, profiling panel (AID 1170); conditions: MM1S mitochondrial potential, higher = more signal; further: test concentration not given here
# [10] = resazurin metabolic signal in A549 cells – cell-based, resazurin fluorescence, 24 h, PK04 Diversity Set, profiling panel (AID 1171); conditions: A549 viability, higher = more signal, called active from +8 up or from −8 down; further: test concentration not given here
# [11] = resazurin metabolic signal in HepG2 cells – cell-based, resazurin fluorescence, 24 h, PK04 Diversity Set, profiling panel (AID 1172); conditions: HepG2 viability, higher = more signal; further: test concentration not given here
# [12] = budding yeast growth changes without added modifier – OD600, strain BY4716, 24 h, basal condition, primary screen (AID 1173); conditions: S. cerevisiae BY4716 growth, OD600, 24 h; higher = more signal, called active from +8 up or from −8 down
# [13] = viability profiling in MM1S myeloma cells – cell-based, resazurin fluorescence, basal, 24 h, PK04 Diversity Set, profiling panel (AID 1174); conditions: higher = more signal, called active from +8 up or from −8 down; further: test concentration not given here
# [14] = biological target: Dihydroorotate dehydrogenase (quinone), mitochondrial (Plasmodium falciparum (isolate 3D7)) (UniProt Q08210); experiment: inhibition of P. falciparum DHODH – biochemical, C-terminal His tag, absorbance 600 nm, primary screen (AID 1175); conditions: PfDHODH enzyme, DCIP absorbance 600 nm; higher = more signal, called active from +8 up or from −8 down;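 further: recombinant parasite enzyme with a five histidine tag at its C terminus; test concentration not given here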
# Sequence of Dihydroorotate dehydrogenase (quinone), mitochondrial (Plasmodium falciparum (isolate 3D7)) (Q08210 whole entry, looked up): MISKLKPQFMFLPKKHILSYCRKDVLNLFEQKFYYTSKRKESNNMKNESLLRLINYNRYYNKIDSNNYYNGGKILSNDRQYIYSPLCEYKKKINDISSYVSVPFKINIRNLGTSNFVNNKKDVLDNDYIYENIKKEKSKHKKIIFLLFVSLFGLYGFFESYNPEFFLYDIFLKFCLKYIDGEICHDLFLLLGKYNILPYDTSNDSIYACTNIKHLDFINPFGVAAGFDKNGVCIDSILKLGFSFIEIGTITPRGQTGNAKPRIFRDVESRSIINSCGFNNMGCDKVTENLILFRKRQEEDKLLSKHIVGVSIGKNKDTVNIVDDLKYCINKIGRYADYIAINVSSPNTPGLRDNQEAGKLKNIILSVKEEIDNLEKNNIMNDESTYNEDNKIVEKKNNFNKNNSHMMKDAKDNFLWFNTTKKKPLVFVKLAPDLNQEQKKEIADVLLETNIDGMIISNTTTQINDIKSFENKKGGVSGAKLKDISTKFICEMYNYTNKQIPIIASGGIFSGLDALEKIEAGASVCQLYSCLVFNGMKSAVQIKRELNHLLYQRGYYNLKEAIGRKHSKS
# [15] = inhibition of PAO1 biofilm formation – strain PAO1, LB-PBS medium, absorbance 600 nm, primary screen (AID 1176); further: test concentration not given here; conditions: P. aeruginosa PAO1 growth/biofilm, A600, 12 h; higher = more signal
# [16] = growth modulation of vineyard yeast isolate – strain RM11-1a, OD600, basal, 24 h, primary screen (AID 1177);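 further: cultures grown under basal conditions with no added stressor; test concentration not given here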; conditions: S. cerevisiae RM11-1a growth, OD600, 24 h; higher = more signal, called active from +8 up or from −8 down
# [17] = growth of efflux-deficient E. coli DRC39 – strain DRC39, OD650, 24 h, E. coli filamentation inducers, primary screen (AID 1178);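 further: growth measured as culture turbidity by optical density at 650 nm; test concentration not given here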; conditions: E. coli DRC39 acrAB, higher = more signal, called active from +8 up or from −8 down
# [18] = growth of efflux-deficient E. coli DRC39 – strain DRC39, OD650, 48 h, E. coli filamentation inducers, primary screen (AID 1179);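 further: screen aims at cell division blockers that make cells filament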; conditions: E. coli DRC39 delta-acrAB growth, higher = more signal, called active from +8 up or from −8 down
# [19] = viability profiling in RPMI8226 myeloma cells – cell-based, resazurin fluorescence, basal, 24 h, PK04 Diversity Set, profiling panel (AID 1180); conditions: higher = more signal;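 further: RPMI8826 multiple myeloma cell line at 5000 cells per well; test concentration not given here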
# [20] = biological target: E3 ubiquitin-protein ligase XIAP (Homo sapiens) (UniProt P98170); experiment: small molecules binding XIAP protein – biophysical, small-molecule microarray, fluorescence 635 nm, primary screen (AID 1181); conditions: higher = more signal;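 further: score merges 667 nm emission and signal to noise over triplicate slides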
# Sequence of E3 ubiquitin-protein ligase XIAP (Homo sapiens) (P98170 whole entry, looked up): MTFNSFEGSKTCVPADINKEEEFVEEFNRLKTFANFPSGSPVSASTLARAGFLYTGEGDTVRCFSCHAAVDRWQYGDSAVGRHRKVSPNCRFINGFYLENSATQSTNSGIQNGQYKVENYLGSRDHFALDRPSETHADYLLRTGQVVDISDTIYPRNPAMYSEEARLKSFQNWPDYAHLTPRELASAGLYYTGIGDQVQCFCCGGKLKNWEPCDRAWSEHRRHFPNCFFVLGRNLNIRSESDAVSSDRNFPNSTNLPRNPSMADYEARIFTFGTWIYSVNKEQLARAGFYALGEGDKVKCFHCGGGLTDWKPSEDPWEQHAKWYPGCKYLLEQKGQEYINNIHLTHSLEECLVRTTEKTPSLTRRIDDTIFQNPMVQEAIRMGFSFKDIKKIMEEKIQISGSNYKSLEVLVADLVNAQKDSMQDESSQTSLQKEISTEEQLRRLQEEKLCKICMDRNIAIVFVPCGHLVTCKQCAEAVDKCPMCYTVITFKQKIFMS
SMILES,z-score [1],z-score [2],z-score [3],z-score [4],z-score [5],z-score [6],z-score [7],z-score [8],z-score [9],z-score [10],z-score [11],z-score [12],z-score [13],composite z-score [14],z-score [15],z-score [16],z-score [17],z-score [18],z-score [19],composite z-score [20]
C=C[C@@H](CO)N(Cc1ccc(OC)cc1)S(=O)(=O)c1ccc(Br)cc1,1.49,0.773,0.349,1.39,0.613,0.622,2.05 (inactive),0.359,-0.159,1.23 (inactive),1.04,-5.71 (inactive),-0.495 (inactive),-2.32 (inactive),-0.152 (inactive),-1.99 (inactive),1.66 (inactive),1.88 (inactive),-0.455,-0.434
CCCCC(CC)C(O)C1C=CC2C(=O)N(c3ccccc3)C(=O)C2N1Nc1ccc(C#N)cc1 (stereo not given),1.99,-0.494,2.34,0.0084,0.368,-1.31,-1.61 (inactive),0.0604,-0.679,0.857 (inactive),-0.0318,-0.847 (inactive),-0.67 (inactive),0.215 (inactive),1.7 (inactive),0.913 (inactive),0.248 (inactive),0.0706 (inactive),-0.661,0.212
CCCC#C[Si](O[C@H](CC)c1cn([C@H](C)c2ccccc2)nn1)(C(C)C)C(C)C,1.18,-0.374,0.9,-1.32,-1.74,0.621,0.698 (inactive),-0.0539,-0.0359,0.61 (inactive),0.186,-12.9 (active),-0.098 (inactive),0.738 (inactive),-0.677 (inactive),0.75 (inactive),1.4 (inactive),1.06 (inactive),1.29,0.274
CC(C)N1CC=CC23O[C@@H]4C=CCCOC(=O)C4[C@H]2C(=O)N(CCCO)[C@@H]3C1=O (stereo not given in full),-0.726,1.36,0.292,0.756,-0.457,-0.568,0.128 (inactive),-0.303,-0.438,0.446 (inactive),1.12,-0.951 (inactive),0.348 (inactive),-0.926 (inactive),-0.276 (inactive),0.0977 (inactive),-0.463 (inactive),0.32 (inactive),-0.114,0.152
COc1ccccc1CN1C(=O)c2ccccc2[C@](Cc2ccccc2I)(C(=O)O)[C@@H]1c1ccc(CO)cc1,1.14,-1.03,0.235,-0.616,-1.7,-0.199,-0.205 (inactive),-0.151,-0.177,-0.17 (inactive),-0.569,-1.49 (inactive),-0.0504 (inactive),-0.0436 (inactive),0.416 (inactive),0.0183 (inactive),0.706 (inactive),0.602 (inactive),0.437,0.133
C=CCC(OC(C)=O)[C@@H]1[C@@H](N(Cc2cc3ccccc3o2)C(=O)Cc2ccc(F)cc2)c2cc(OCCCO)ccc2N1C(=O)Cc1ccc2ccccc2c1 (stereo not given in full),0.181,-0.136,0.766,-0.082,-0.759,1.22,-0.683 (inactive),-0.311,1.19,0.0336 (inactive),0.278,-0.0417 (inactive),0.72 (inactive),-13.4 (active),0.526 (inactive),-0.146 (inactive),-1 (inactive),-0.861 (inactive),0.189,0.109
CCOC(=O)C[C@H]1[C@H](OC(=O)c2ccc(C(=O)c3ccccc3)cc2)[C@@H](NC(=O)c2ccc3ccccc3n2)c2cc(OCCCO)ccc2N1C(=O)Cc1ccc(OC)cc1,0.822,0.418,0.113,0.37,0.0914,0.546,0.295 (inactive),-0.181,-0.14,0.0291 (inactive),-0.0031,1.03 (inactive),0.0487 (inactive),-0.0608 (inactive),-0.75 (inactive),0.0192 (inactive),-2.25 (inactive),-2.31 (inactive),0.131,-0.0961
CC(C)N1C(=O)c2ccccc2[C@@H](C(=O)NCCN2CCOCC2)[C@@H]1c1ccc(CO)cc1,0.281,-0.973,0.135,-0.551,0.165,-0.247,-1.26 (inactive),0.772,0.113,0.175 (inactive),-0.229,0.525 (inactive),-0.401 (inactive),0.184 (inactive),0.429 (inactive),0.985 (inactive),0.0059 (inactive),-0.434 (inactive),-0.0956,-0.465
